Positions count from the first letter of the chain named.
B1: GTATCTTA (ssRNA)
RNA 1: GAGUUCUACAGUCCGACGAUCCCAACGUAUCUUACACCUGGAAUUCUCGGGUGCCAA
RNA 2: UGGAGUGUGACAAUGGUGUUUG
DNA 1: GATCGTCGGACTGTAGAACTC
DNA 2: TTGGCACCCGAGAATTCCA
modifications: constant regions annealed to DNA blockers; guide miR-122 5' phosphate
B2: ATGTTCCG (ssRNA)
RNA 1: B1 RNA 1 with G27A, A29G, C31U, U32C, U33C, A34G
RNA 2: UGGAGUGUGACAAUGGUGUUUG
DNA 1: GATCGTCGGACTGTAGAACTC
DNA 2: TTGGCACCCGAGAATTCCA
modifications: constant regions annealed to DNA blockers; guide miR-122 5' phosphate
B3: GCATCCCG (ssRNA)
RNA 1: B1 RNA 1 with U28C, U32C, U33C, A34G
RNA 2: UGGAGUGUGACAAUGGUGUUUG
DNA 1: GATCGTCGGACTGTAGAACTC
DNA 2: TTGGCACCCGAGAATTCCA
modifications: constant regions annealed to DNA blockers; guide miR-122 5' phosphate
B4: GCACTTTG (ssRNA)
RNA 1: B1 RNA 1 with U28C, U30C, C31U, A34G
RNA 2: UGGAGUGUGACAAUGGUGUUUG
DNA 1: GATCGTCGGACTGTAGAACTC
DNA 2: TTGGCACCCGAGAATTCCA
modifications: constant regions annealed to DNA blockers; guide miR-122 5' phosphate
B5: GCATTCTG (ssRNA)
RNA 1: B1 RNA 1 with U28C, C31U, U32C, A34G
RNA 2: UGGAGUGUGACAAUGGUGUUUG
DNA 1: GATCGTCGGACTGTAGAACTC
DNA 2: TTGGCACCCGAGAATTCCA
modifications: constant regions annealed to DNA blockers; guide miR-122 5' phosphate
B6: ACGTTTTG (ssRNA)
RNA 1: B1 RNA 1 with G27A, U28C, A29G, C31U, A34G
RNA 2: UGGAGUGUGACAAUGGUGUUUG
DNA 1: GATCGTCGGACTGTAGAACTC
DNA 2: TTGGCACCCGAGAATTCCA
modifications: constant regions annealed to DNA blockers; guide miR-122 5' phosphate
B7: GTATTTTG (ssRNA)
RNA 1: B1 RNA 1 with C31U, A34G
RNA 2: UGGAGUGUGACAAUGGUGUUUG
DNA 1: GATCGTCGGACTGTAGAACTC
DNA 2: TTGGCACCCGAGAATTCCA
modifications: constant regions annealed to DNA blockers; guide miR-122 5' phosphate
B8: ACGCTTTG (ssRNA)
RNA 1: B1 RNA 1 with G27A, U28C, A29G, U30C, C31U, A34G
RNA 2: UGGAGUGUGACAAUGGUGUUUG
DNA 1: GATCGTCGGACTGTAGAACTC
DNA 2: TTGGCACCCGAGAATTCCA
modifications: constant regions annealed to DNA blockers; guide miR-122 5' phosphate
B9: GTGTCCCG (ssRNA)
RNA 1: B1 RNA 1 with A29G, U32C, U33C, A34G
RNA 2: UGGAGUGUGACAAUGGUGUUUG
DNA 1: GATCGTCGGACTGTAGAACTC
DNA 2: TTGGCACCCGAGAATTCCA
modifications: constant regions annealed to DNA blockers; guide miR-122 5' phosphate
B10: GTGTTTTG (ssRNA)
RNA 1: B1 RNA 1 with A29G, C31U, A34G
RNA 2: UGGAGUGUGACAAUGGUGUUUG
DNA 1: GATCGTCGGACTGTAGAACTC
DNA 2: TTGGCACCCGAGAATTCCA
modifications: constant regions annealed to DNA blockers; guide miR-122 5' phosphate
B11: ACGTTTCG (ssRNA)
RNA 1: B1 RNA 1 with G27A, U28C, A29G, C31U, U33C, A34G
RNA 2: UGGAGUGUGACAAUGGUGUUUG
DNA 1: GATCGTCGGACTGTAGAACTC
DNA 2: TTGGCACCCGAGAATTCCA
modifications: constant regions annealed to DNA blockers; guide miR-122 5' phosphate
B12: GTATTTCG (ssRNA)
RNA 1: B1 RNA 1 with C31U, U33C, A34G
RNA 2: UGGAGUGUGACAAUGGUGUUUG
DNA 1: GATCGTCGGACTGTAGAACTC
DNA 2: TTGGCACCCGAGAATTCCA
modifications: constant regions annealed to DNA blockers; guide miR-122 5' phosphate
B13: GTGTTCTA (ssRNA)
RNA 1: B1 RNA 1 with A29G, C31U, U32C
RNA 2: UGGAGUGUGACAAUGGUGUUUG
DNA 1: GATCGTCGGACTGTAGAACTC
DNA 2: TTGGCACCCGAGAATTCCA
modifications: constant regions annealed to DNA blockers; guide miR-122 5' phosphate
B14: GTACTCTA (ssRNA)
RNA 1: B1 RNA 1 with U30C, C31U, U32C
RNA 2: UGGAGUGUGACAAUGGUGUUUG
DNA 1: GATCGTCGGACTGTAGAACTC
DNA 2: TTGGCACCCGAGAATTCCA
modifications: constant regions annealed to DNA blockers; guide miR-122 5' phosphate
B15: ACGCCCTG (ssRNA)
RNA 1: B1 RNA 1 with G27A, U28C, A29G, U30C, U32C, A34G
RNA 2: UGGAGUGUGACAAUGGUGUUUG
DNA 1: GATCGTCGGACTGTAGAACTC
DNA 2: TTGGCACCCGAGAATTCCA
modifications: constant regions annealed to DNA blockers; guide miR-122 5' phosphate
B16: GCATCTCG (ssRNA)
RNA 1: B1 RNA 1 with U28C, U33C, A34G
RNA 2: UGGAGUGUGACAAUGGUGUUUG
DNA 1: GATCGTCGGACTGTAGAACTC
DNA 2: TTGGCACCCGAGAATTCCA
modifications: constant regions annealed to DNA blockers; guide miR-122 5' phosphate
B17: GTACCCTG (ssRNA)
RNA 1: B1 RNA 1 with U30C, U32C, A34G
RNA 2: UGGAGUGUGACAAUGGUGUUUG
DNA 1: GATCGTCGGACTGTAGAACTC
DNA 2: TTGGCACCCGAGAATTCCA
modifications: constant regions annealed to DNA blockers; guide miR-122 5' phosphate
B18: ACGTCCCG (ssRNA)
RNA 1: B1 RNA 1 with G27A, U28C, A29G, U32C, U33C, A34G
RNA 2: UGGAGUGUGACAAUGGUGUUUG
DNA 1: GATCGTCGGACTGTAGAACTC
DNA 2: TTGGCACCCGAGAATTCCA
modifications: constant regions annealed to DNA blockers; guide miR-122 5' phosphate
B19: ACGTTCTG (ssRNA)
RNA 1: B1 RNA 1 with G27A, U28C, A29G, C31U, U32C, A34G
RNA 2: UGGAGUGUGACAAUGGUGUUUG
DNA 1: GATCGTCGGACTGTAGAACTC
DNA 2: TTGGCACCCGAGAATTCCA
modifications: constant regions annealed to DNA blockers; guide miR-122 5' phosphate
B20: ATGCTCTG (ssRNA)
RNA 1: B1 RNA 1 with G27A, A29G, U30C, C31U, U32C, A34G
RNA 2: UGGAGUGUGACAAUGGUGUUUG
DNA 1: GATCGTCGGACTGTAGAACTC
DNA 2: TTGGCACCCGAGAATTCCA
modifications: constant regions annealed to DNA blockers; guide miR-122 5' phosphate
B21: GTGTTTCG (ssRNA)
RNA 1: B1 RNA 1 with A29G, C31U, U33C, A34G
RNA 2: UGGAGUGUGACAAUGGUGUUUG
DNA 1: GATCGTCGGACTGTAGAACTC
DNA 2: TTGGCACCCGAGAATTCCA
modifications: constant regions annealed to DNA blockers; guide miR-122 5' phosphate
B22: GCATTTTG (ssRNA)
RNA 1: B1 RNA 1 with U28C, C31U, A34G
RNA 2: UGGAGUGUGACAAUGGUGUUUG
DNA 1: GATCGTCGGACTGTAGAACTC
DNA 2: TTGGCACCCGAGAATTCCA
modifications: constant regions annealed to DNA blockers; guide miR-122 5' phosphate
B23: ATATTCTG (ssRNA)
RNA 1: B1 RNA 1 with G27A, C31U, U32C, A34G
RNA 2: UGGAGUGUGACAAUGGUGUUUG
DNA 1: GATCGTCGGACTGTAGAACTC
DNA 2: TTGGCACCCGAGAATTCCA
modifications: constant regions annealed to DNA blockers; guide miR-122 5' phosphate

Columns and labels:
Experiment in all cases: RNA Bind-n-Seq (nitrocellulose filter binding and sequencing); miR-122 guide loaded in AGO2; 60 min incubation; 30 mM Tris pH 8.0, 100 mM potassium acetate, 2 mM magnesium acetate, 0.5 mM TCEP, 0.005% NP-40, 0.01 mg/ml yeast tRNA; 3 nM AGO2-miR-122, 100 nM RNA library; 60; high values mean tight binding
Conditions in all cases: protein: recombinant; tags: His6 (N-terminal, pFastBac HTA)
AGO2 L192P = AGO2 L192P (Homo sapiens, UniProt Q9UKV8 1-859, L192P;S387D;S824A;S828D;S831D;S834A)
Chain of AGO2 L192P (Q9UKV8 whole entry L192P/S387D/S824A/S828D/S831D/S834A): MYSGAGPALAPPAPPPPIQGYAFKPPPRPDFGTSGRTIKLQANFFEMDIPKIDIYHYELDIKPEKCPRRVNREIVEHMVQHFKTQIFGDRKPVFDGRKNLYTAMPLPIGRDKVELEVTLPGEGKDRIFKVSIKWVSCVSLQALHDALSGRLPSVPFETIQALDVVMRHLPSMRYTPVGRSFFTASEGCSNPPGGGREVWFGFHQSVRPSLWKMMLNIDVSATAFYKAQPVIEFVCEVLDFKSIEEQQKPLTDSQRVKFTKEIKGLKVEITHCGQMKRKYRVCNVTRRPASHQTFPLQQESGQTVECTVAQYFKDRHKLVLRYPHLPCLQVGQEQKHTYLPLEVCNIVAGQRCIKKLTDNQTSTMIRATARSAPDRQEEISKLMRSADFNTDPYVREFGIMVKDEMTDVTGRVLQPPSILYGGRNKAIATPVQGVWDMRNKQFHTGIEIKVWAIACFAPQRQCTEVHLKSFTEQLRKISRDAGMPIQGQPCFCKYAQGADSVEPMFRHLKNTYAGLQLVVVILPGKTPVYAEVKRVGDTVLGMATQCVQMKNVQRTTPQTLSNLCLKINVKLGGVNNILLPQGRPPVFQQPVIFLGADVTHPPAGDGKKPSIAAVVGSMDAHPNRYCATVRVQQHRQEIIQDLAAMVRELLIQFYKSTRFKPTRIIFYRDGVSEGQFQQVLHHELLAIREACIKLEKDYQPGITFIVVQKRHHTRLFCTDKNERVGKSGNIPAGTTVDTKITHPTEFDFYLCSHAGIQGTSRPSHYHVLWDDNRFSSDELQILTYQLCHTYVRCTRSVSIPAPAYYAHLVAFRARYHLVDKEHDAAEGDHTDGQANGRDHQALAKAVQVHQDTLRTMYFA
Procedure, shortened: (§1)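 His-tagged AGO2 was expressed in Sf9 insect cells by baculovirus, loaded with a synthetic guide RNA, and purified by Ni-NTA and a biotinylated capture oligo. Bound RNA was extracted, reverse-transcribed, barcode-amplified and Illumina-sequenced. Fold enrichment is each sequence's read fraction divided by its input-library read fraction.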

AGO2 A367P = AGO2 A367P (Homo sapiens, UniProt Q9UKV8 1-859, A367P;S387D;S824A;S828D;S831D;S834A)
Chain of AGO2 A367P (Q9UKV8 whole entry A367P/S387D/S824A/S828D/S831D/S834A): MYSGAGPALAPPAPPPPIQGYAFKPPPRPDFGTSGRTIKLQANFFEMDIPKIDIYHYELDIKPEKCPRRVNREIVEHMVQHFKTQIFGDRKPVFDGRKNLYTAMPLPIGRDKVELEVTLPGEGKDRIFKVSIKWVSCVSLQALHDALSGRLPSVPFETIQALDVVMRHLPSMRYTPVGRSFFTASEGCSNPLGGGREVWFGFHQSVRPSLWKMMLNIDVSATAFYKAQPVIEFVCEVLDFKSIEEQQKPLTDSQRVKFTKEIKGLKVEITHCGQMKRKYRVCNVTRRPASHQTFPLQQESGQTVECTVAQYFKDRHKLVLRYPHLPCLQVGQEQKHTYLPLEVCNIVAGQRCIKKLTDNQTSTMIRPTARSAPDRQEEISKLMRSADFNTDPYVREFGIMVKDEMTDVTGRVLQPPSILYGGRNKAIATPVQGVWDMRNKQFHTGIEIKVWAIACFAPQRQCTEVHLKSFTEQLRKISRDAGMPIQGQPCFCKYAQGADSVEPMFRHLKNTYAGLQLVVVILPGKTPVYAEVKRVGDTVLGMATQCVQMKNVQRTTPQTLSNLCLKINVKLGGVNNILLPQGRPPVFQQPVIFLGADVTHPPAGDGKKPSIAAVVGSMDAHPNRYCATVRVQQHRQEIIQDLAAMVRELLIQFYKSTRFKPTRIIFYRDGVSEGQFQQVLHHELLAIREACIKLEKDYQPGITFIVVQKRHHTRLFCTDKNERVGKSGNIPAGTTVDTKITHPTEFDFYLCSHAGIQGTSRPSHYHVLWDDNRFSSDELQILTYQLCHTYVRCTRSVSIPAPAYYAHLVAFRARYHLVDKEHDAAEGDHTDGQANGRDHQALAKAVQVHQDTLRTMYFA
Procedure, shortened: as §1

AGO2 T357M = AGO2 T357M (Homo sapiens, UniProt Q9UKV8 1-859, T357M;S387D;S824A;S828D;S831D;S834A)
Chain of AGO2 T357M (Q9UKV8 whole entry T357M/S387D/S824A/S828D/S831D/S834A): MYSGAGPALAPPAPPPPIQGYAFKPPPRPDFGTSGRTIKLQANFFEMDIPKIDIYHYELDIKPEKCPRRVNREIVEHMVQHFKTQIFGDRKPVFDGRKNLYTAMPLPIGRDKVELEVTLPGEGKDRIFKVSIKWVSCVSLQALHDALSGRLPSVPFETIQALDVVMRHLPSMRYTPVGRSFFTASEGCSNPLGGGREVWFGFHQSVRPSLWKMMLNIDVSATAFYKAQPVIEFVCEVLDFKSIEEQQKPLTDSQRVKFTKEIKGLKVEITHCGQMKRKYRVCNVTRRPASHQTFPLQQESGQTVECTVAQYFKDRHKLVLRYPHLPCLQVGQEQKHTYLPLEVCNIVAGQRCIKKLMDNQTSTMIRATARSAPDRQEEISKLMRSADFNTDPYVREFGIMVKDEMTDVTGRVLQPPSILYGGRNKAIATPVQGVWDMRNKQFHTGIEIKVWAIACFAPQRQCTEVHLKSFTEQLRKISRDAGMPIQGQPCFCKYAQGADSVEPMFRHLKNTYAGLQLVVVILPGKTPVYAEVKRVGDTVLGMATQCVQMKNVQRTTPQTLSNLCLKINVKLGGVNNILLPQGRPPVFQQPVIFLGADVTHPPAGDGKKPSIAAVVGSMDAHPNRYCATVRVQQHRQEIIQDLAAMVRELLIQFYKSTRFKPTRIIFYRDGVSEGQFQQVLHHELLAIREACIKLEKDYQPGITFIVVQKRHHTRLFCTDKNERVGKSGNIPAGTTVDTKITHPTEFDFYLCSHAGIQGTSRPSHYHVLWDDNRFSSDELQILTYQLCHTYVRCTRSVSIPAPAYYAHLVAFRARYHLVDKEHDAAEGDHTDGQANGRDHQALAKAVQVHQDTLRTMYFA
Procedure, shortened: as §1

Binder | binding signal (AGO2 L192P) | binding signal (AGO2 A367P) | binding signal (AGO2 T357M)
B1 | 0.457 fold enrichment over input | 0.174 fold enrichment over input | 0.596 fold enrichment over input
B2 | 0.352 fold enrichment over input | 0.121 fold enrichment over input | 0.475 fold enrichment over input
B3 | 0.376 fold enrichment over input | 0.143 fold enrichment over input | 0.478 fold enrichment over input
B4 | 0.325 fold enrichment over input | 0.126 fold enrichment over input | 0.452 fold enrichment over input
B5 | 0.359 fold enrichment over input | 0.137 fold enrichment over input | 0.44 fold enrichment over input
B6 | 0.342 fold enrichment over input | 0.136 fold enrichment over input | 0.495 fold enrichment over input
B7 | 0.384 fold enrichment over input | 0.131 fold enrichment over input | 0.514 fold enrichment over input
B8 | 0.36 fold enrichment over input | 0.134 fold enrichment over input | 0.52 fold enrichment over input
B9 | 0.344 fold enrichment over input | 0.126 fold enrichment over input | 0.447 fold enrichment over input
B10 | 0.344 fold enrichment over input | 0.129 fold enrichment over input | 0.483 fold enrichment over input
B11 | 0.338 fold enrichment over input | 0.13 fold enrichment over input | 0.445 fold enrichment over input
B12 | 0.381 fold enrichment over input | 0.127 fold enrichment over input | 0.515 fold enrichment over input
B13 | 0.435 fold enrichment over input | 0.156 fold enrichment over input | 0.531 fold enrichment over input
B14 | 0.425 fold enrichment over input | 0.181 fold enrichment over input | 0.539 fold enrichment over input
B15 | 0.4 fold enrichment over input | 0.147 fold enrichment over input | 0.519 fold enrichment over input
B16 | 0.321 fold enrichment over input | 0.121 fold enrichment over input | 0.4 fold enrichment over input
B17 | 0.344 fold enrichment over input | 0.129 fold enrichment over input | 0.483 fold enrichment over input
B18 | 0.332 fold enrichment over input | 0.141 fold enrichment over input | 0.443 fold enrichment over input
B19 | 0.334 fold enrichment over input | 0.128 fold enrichment over input | 0.445 fold enrichment over input
B20 | 0.376 fold enrichment over input | 0.14 fold enrichment over input | 0.486 fold enrichment over input
B21 | 0.36 fold enrichment over input | 0.133 fold enrichment over input | 0.483 fold enrichment over input
B22 | 0.36 fold enrichment over input | 0.127 fold enrichment over input | 0.449 fold enrichment over input
B23 | 0.389 fold enrichment over input | 0.137 fold enrichment over input | 0.54 fold enrichment over input

— article PMC12529666, “Dysregulation of AGO2-miRNA dynamics underlies the AGO2-associated Lessel–Kreienkamp syndrome”
